# Test results taken from PubChem BioAssay AID703 (NMMLSC, 2007).
# A number with no mark means an inactive call. How the calls were made is not given here.
# Target: Integrin alpha-4 (Homo sapiens) (UniProt P13612)
# Test: VLA-4 ligand binding increase, concentration series – cell-based, LDV-FITC binding, flow cytometry, dose response (AID 703)
# Settings: Jurkat cells, hits give high values
# Sequence of Integrin alpha-4 (Homo sapiens) (P13612 whole entry, looked up): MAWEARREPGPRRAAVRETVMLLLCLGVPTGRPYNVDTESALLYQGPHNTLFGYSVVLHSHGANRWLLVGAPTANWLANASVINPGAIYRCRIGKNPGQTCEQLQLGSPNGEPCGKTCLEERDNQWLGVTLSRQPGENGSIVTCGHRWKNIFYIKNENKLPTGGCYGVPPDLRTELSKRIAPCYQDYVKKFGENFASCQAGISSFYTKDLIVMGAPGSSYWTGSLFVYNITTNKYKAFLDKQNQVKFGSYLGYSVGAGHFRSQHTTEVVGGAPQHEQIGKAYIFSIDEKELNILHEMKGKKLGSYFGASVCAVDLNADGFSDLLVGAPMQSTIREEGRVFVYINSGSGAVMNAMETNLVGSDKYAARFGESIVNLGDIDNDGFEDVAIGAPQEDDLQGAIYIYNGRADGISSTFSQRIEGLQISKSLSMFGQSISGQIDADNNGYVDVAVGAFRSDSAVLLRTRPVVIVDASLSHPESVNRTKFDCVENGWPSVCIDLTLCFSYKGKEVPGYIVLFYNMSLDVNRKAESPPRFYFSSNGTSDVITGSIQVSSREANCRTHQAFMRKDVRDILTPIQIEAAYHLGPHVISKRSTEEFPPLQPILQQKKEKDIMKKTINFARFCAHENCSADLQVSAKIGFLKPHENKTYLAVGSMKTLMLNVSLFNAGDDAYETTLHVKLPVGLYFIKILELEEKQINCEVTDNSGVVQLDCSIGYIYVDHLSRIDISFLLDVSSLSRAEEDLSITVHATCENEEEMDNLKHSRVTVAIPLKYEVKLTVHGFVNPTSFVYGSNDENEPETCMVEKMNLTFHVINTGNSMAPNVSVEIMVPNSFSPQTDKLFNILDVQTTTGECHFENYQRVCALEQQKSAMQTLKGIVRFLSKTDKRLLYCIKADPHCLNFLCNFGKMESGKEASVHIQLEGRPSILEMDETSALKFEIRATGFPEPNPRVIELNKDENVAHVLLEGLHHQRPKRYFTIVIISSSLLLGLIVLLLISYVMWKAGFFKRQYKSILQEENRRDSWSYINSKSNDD
structure (smiles),measurement,value
O=c1c2ccccc2[se]n1-c1ccccc1,activation at 0 C,0
